Holding throughout (assay): NCI-60 one-dose screen, 48 h (100 = growth as untreated, 0 = no growth, -100 = all killed)
Details in all cases: 10 µM unless noted

The test system of assay [1] is SR leukemia.
In assay [2] the test system is RPMI-8226 leukemia.
Assay [3] has as its system OVCAR-8 ovarian.
In assay [4] the test system is OVCAR-5 ovarian.
Assay [5] relates to OVCAR-4 ovarian.
Assay [6] deals with SK-OV-3 ovarian.
Assay [7] relates to IGROV1 ovarian.
In assay [8] the test system is OVCAR-3 ovarian.
Assay [9] deals with HS 578T breast.
Assay [10] has as its system NCI/ADR-RES ovarian.
Assay [11] relates to T-47D breast.
The subject of assay [12] is MDA-MB-435 melanoma.
The test system of assay [13] is SW-620 colon.
Assay [14] concerns MCF7 breast.
Assay [15] concerns HCT-116 colon.
The subject of assay [16] is HCC-2998 colon.
Assay [17] has as its system KM12 colon.
Assay [18] deals with BT-549 breast.

This note sets out measurements from PubChem BioAssay (NCI).

Compounds without any hit were thinned out: in the full panel of roughly 83,000, 20% have a hit.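 Each cell line was grown in a 96-well plate and treated with one concentration of compound for 48 hours. Values below 10 were considered active.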 Values without a mark were called inactive. Active and inactive are the calls of the source.

In the case of `O=C(CCCCCCCn1cc(-c2cccnc2)nn1)Nc1ccccc1-c1ccccc1`, the growth was 49.2% in assay [1]; 30.5% in assay [2]; 20% in assay [3]; 62.6% in assay [4]; 41.7% in [5]; 61.7% in assay [6]. Besides, the growth in assay [7] is 28.3%; in [8], 48.8%; in assay [9], 66.4%; in assay [10] it was 24.1%; in [11], 28%; in assay [12], 22.5%. Also, the growth in [13] was 20.6%; in assay [14], 38.5%; in [15] it was 0.699% (active); in [16] it was 38.1%; in assay [17] it was 29.4%.

As for `CNC(=O)c1cc(Oc2ccc3nc(Nc4cc(Cl)cc(Cl)c4)ccc3c2)ccn1`, the growth in assay [1] is 6.56% (active); in assay [2], 57.6%; in assay [3], 67.9%; in assay [4], 104%; in [5] it was 57.2%; in assay [6], 86.2%. Further, the growth is 79.6% in assay [7]; 57.8% in assay [8]; 64.5% in assay [9]; 35.6% in assay [10]; 55.6% in assay [11]; 58.9% in assay [18]. In addition, the growth in assay [12] was 12.8%; in assay [14], 38.8%; in assay [15], 49%; in assay [16] it was 74.5%; in assay [17], 30.2%.

As to `CC(C)(O)c1cccc(F)c1`, the growth in assay [1] was 96.9%; in assay [2], 103%; in assay [3], 107%; in [4], 99.3%; in assay [5], 112%; in assay [6], 135%. Moreover, the growth in assay [7] is 104%; in assay [8], 127%; in [9] it was 103%; in assay [10], 102%; in assay [11] it was 140%; in [18], 104%. Also, the growth is 103% in [12]; 98.4% in assay [14]; 93.8% in [15]; 105% in [16]; 103% in assay [17].

With `CCCCn1c(=O)[nH]c(N)c(C(c2ccc(F)cc2)c2c(N)[nH]c(=O)n(CCCC)c2=O)c1=O`, the growth is 42% in [1]; 50% in assay [2]; 66.5% in assay [3]; 94.4% in assay [4]; 64.6% in assay [5]; 80.6% in assay [6]. Also, the growth is 78.8% in assay [7]; 54% in [8]; 81.1% in assay [9]; 96.7% in [10]; 39.6% in assay [11]; 64.7% in assay [12]. Besides, the growth in assay [13] was 91.1%; in assay [14] it was 46.8%; in [16] it was 72.9%; in assay [17], 61.3%.

For `CSc1ncc(C)c(Nc2ccc(Cl)cc2)n1`, the growth is 89.9% in assay [1]; 102% in assay [2]; 104% in assay [3]; 112% in assay [4]; 99.8% in [5]; 126% in [6]. The growth in [7] was 85.8%; in assay [8] it was 111%; in [9], 94.9%; in assay [10], 98.1%; in assay [11] it was 119%; in [18], 87.1%. Besides, the growth in assay [12] was 106%; in assay [13], 102%; in assay [15], 94.2%; in [16] it was 113%; in assay [17], 100%.

For `CCc1nc2ccccc2[nH]1`, the growth is 100% in [1]; 98.9% in assay [2]; 101% in assay [3]; 110% in assay [4]; 112% in assay [5]; 105% in assay [6]. The growth is 130% in [7]; 119% in assay [8]; 94.3% in assay [9]; 111% in assay [10]; 123% in [11]; 113% in [12]. Further, the growth in [13] was 104%; in assay [14], 88.7%; in [15], 102%; in assay [16], 110%; in assay [17], 113%.

On to `Cc1cc2c(F)c(Oc3ncnc(Nc4ccc(N5C[C@@H](C)N[C@@H](C)C5)cc4)c3C#N)cc(F)c2[nH]1`, for which the growth in [1] is -26.4% (active); in assay [2], 2.98% (active); in assay [3] it was 25.6%; in assay [4], 103%; in [5], 16.2%; in [6], 92.8%. In addition, the growth in [7] was 73%; in [8] it was -29.6% (active); in assay [9], 64%; in [10] it was 50.6%; in assay [11], -1.93% (active); in assay [12], 19.9%. The growth in assay [13] is 3.6% (active); in assay [14] it was 12.3%; in assay [16] it was 84.1%; in assay [17], 11.9%.

For the compound `N#Cc1c(-c2ccccc2)nc(SCC2CO2)nc1N1CCOCC1` (centres undefined), the growth was 72.5% in assay [1]; 47.9% in [2]; 81.8% in assay [3]; 60.8% in assay [4]; 71.1% in assay [5]; 28.1% in assay [6]. Besides, the growth in assay [7] was 38.1%; in assay [8] it was 61.7%; in assay [9], 50%; in [10], 76.2%; in [11] it was 15.4%; in assay [18] it was 11.4%. The growth in assay [12] was 69.3%; in [14], 44.8%; in assay [15], 95%; in assay [16], 101%; in assay [17] it was 87.1%.
